From paper PMC4336329 (PLoS ONE, 2015)
Out of some 310,000 compounds screened, about 14,000 (4.5%) showed an effect of 50% or more. Effects have a minus sign here. This excerpt belongs to a sample that is enriched for strong results.

target: human ether-à-go-go-related gene (hERG) potassium channel (human, UniProt Q12809); experiment: primary screen, population patch clamp on CHO cells stably expressing hERG; higher = less effect of the substance
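Also: peak tail current of the secondary pulse compared with the same well before compound.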

Chain of human ether-à-go-go-related gene (hERG) potassium channel (Q12809 whole entry, looked up): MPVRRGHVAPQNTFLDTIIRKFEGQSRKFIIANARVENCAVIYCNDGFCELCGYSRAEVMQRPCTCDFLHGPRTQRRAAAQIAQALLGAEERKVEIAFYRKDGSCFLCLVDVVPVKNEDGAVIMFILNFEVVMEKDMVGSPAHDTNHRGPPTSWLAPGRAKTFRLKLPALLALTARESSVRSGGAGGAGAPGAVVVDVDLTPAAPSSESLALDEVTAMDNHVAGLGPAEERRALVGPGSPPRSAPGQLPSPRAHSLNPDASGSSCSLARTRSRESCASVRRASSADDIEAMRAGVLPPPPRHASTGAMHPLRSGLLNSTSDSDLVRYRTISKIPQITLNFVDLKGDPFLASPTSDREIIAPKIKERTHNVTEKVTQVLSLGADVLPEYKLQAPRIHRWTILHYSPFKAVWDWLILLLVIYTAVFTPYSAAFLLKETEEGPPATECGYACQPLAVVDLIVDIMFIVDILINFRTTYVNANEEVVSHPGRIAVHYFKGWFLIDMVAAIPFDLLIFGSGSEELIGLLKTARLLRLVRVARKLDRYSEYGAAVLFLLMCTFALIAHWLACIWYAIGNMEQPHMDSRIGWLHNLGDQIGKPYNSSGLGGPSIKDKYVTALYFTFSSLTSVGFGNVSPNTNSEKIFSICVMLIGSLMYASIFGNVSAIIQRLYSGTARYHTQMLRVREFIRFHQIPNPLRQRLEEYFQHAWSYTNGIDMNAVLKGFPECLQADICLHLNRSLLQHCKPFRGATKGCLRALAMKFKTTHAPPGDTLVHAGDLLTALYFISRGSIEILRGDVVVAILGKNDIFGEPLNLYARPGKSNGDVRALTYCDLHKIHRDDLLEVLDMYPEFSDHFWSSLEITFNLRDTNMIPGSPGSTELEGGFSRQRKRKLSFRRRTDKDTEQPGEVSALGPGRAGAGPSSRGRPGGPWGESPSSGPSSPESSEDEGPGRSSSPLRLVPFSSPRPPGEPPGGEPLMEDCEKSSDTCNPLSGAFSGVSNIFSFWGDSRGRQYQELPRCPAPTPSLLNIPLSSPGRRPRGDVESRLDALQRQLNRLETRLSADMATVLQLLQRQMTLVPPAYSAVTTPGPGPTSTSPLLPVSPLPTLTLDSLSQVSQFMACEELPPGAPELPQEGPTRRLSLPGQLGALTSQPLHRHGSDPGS

SMILES	hERG current change (%, negative = inhibition) at 10uM
CCN1C(=S)N[C@@H](c2ccccc2)C(C(=O)OC)=C1C	14.8%
c1ccc(NC2=NCCN2CCCC2CCCCC2)cc1	-47.6%
COc1ccc(N2CC(C(=O)NC3CC(C)(C)NC(C)(C)C3)CC2=O)cc1 (stereo not shown)	-2.68%
CCOC(=O)Cc1csc(NC(=O)Cc2ccc([N+](=O)[O-])cc2)n1	-64.9%
Cc1ccc(NC(=O)c2ccccc2NS(=O)(=O)c2ccc(Cl)s2)cc1S(=O)(=O)N1CCOCC1	0.321%
Cl.O=C(COc1ccc(Cl)cc1)N(c1ccc(Cl)cc1)C1CN2CCC1CC2 (stereo not shown)	-65.1%
COc1ccc(NC(=O)c2cn(CCC#N)nc2-c2cc3ccccc3o2)cc1	-0.308%
Cc1ccc(S(=O)(=O)C(C#N)c2nc3ccccc3nc2OC(C)C)cc1 (stereo not shown)	-5.65%
Cn1cc(CN2CCC(C(=O)Nc3cccc(-c4cccc(F)c4)c3)CC2)cn1	-67.4%
CCOC(=O)c1oc2ccccc2c1NC(=O)c1ccc(S(=O)(=O)N(C)C)cc1	13%
CCC1=NN(C(=O)Cc2ccccc2)C(O)(c2ccncc2)C1 (stereo not shown)	28.9%
O=C(Cc1ccccc1)Nc1nnc(-c2cccc([N+](=O)[O-])c2)s1	5.44%
O=C(NCc1ccc(N2CCCC2=O)cc1)c1cccc(Cl)c1	1.27%
OC(CN1CC=C(c2ccccc2)CC1)c1ccccc1 (stereo not shown)	-33%
CC(C)(C)C(=O)NC1CCN(C(=O)N2CCCC2)CC1	10.2%
CCCn1c2ccc(F)cc2c2nnc(SCCN3CCOCC3)nc21	-35.8%
Cc1nc(-c2ccccc2)sc1C1(C)CC(c2ccc(C#N)cc2)=NO1 (stereo not shown)	-3.07%
CN(C)CCNc1oc(/C=C/c2ccccc2)nc1C#N	-29.2%
COc1cc2c(-c3ccc(O)cc3)nc3c(c(C)nn3-c3ccccc3)c2cc1OC	11.5%
CCOC(=O)c1c(O)c2ccccc2n(C)c1=O	27.7%
COc1ccc(CCNC(=O)C2Cc3ccccc3C(=O)O2)cc1 (stereo not shown)	-1.35%
CC1=C(C(=O)Nc2ccccc2)C(c2ccc(C)o2)n2c(s/c(=C/c3ccccc3)c2=O)=N1 (stereo not shown)	18.1%
Cc1cccc(NC(=O)CN2CCN(C(=O)C(C)Oc3ccc(C#N)cc3)CC2)c1C (stereo not shown)	-76.9%

SMILES	hERG current change (%, negative = inhibition) at 10uM
CC1CN(Cc2nc3c(c(=O)n(C)c(=O)n3C)n2Cc2cccc(Cl)c2)CC(C)O1 (stereo not shown)	-14.2%
c1cnc2ccc(C(c3nnnn3C3CCCC3)N3CCN4CCCC4C3)cc2c1 (stereo not shown)	-45.2%
CN(CCc1nc2ccc(Cl)cc2[nH]1)Cc1nc(CC2CC2)no1	-50.8%
CN(CC(=O)Nc1ccc(F)cc1)C(=O)c1cc(-c2ccco2)nc2ccccc12	-32.5%
CC1=NN(C(N)=S)C(=O)C1N=Nc1c(Br)cc(Br)cc1Br (stereo not shown)	-8.08%
O=C(/C=C/c1ccc(-c2ccccc2[N+](=O)[O-])o1)c1ccccc1	18.4%
N#Cc1cccc(C(c2nnnn2C2CCCC2)N2CCC(Cc3ccccc3)CC2)c1 (stereo not shown)	8.5%
CSc1cccc(NC(=S)N(CCC(C)C)C2CCN(C(C)C)CC2)c1	-52.5%
CCOC(=O)C(C)Oc1ccc2c(-c3cccc([N+](=O)[O-])c3)cc(=O)oc2c1 (stereo not shown)	-62.4%
CN(Cc1ccccc1)Cc1nc2c(c(=O)n(C)c(=O)n2C)n1CCc1ccccc1	-48.3%
COc1ccc(C(=O)OCC(=O)c2cc(C)n(CC3CCCO3)c2C)cc1[N+](=O)[O-] (stereo not shown)	-42.9%
Cc1ccc(S(=O)(=O)n2cnc3cc([N+](=O)[O-])ccc32)cc1C	-19.9%
COc1ccccc1NC(=O)N1CCN(c2ccc3nncn3n2)CC1	-23.1%
CC1=CC(C)(C)N=C(Nc2nc(C)c3cc(C)cc(C)c3n2)N1	-63.5%
Cc1nc(C)c(-c2ccc(SCC(=O)Nc3cccc(F)c3)nn2)s1	8.66%
CCC(=O)N1CCN(c2ccc(Cl)cc2NC(=O)c2cccc([N+](=O)[O-])c2)CC1	-49.2%
CC(=O)Nc1ccc(S(=O)(=O)N2CCC(C(=O)NCCc3ccc(Cl)cc3)CC2)cc1	5.7%
C/C(CC(=O)Nc1ccccc1)=N\NC(=O)COc1ccc(C)cc1Br	2.14%
O=C(/C=C/c1ccc(Cl)cc1)NC(=S)NN1CCCCC1c1cccnc1 (stereo not shown)	-67%
CCOC(=O)Nc1ccc2nc3n(c(=O)c2c1)CCCCC3	7.45%
COc1ccc(C(c2nnnn2Cc2ccccc2)N2CCN(c3nc4ccccc4s3)CC2)cc1 (stereo not shown)	13.7%
O=C(Nc1ccccc1N1CCOCC1)c1ccncc1	-1.93%
COc1ccc(NC(=S)NCCc2c[nH]c3ccccc23)cc1	-7.49%

SMILES	hERG current change (%, negative = inhibition) at 10uM
O=C(c1cccc(N2C(=O)C3CC=CCC3C2=O)c1)N1CCCCCC1 (stereo not shown)	-3.26%
CCOC(=O)NC1(C(F)(F)F)NC(=O)N(C2CCCCC2)C1=O (stereo not shown)	-3.7%
CCN1CCN(c2c(Cl)cccc2NC(=O)c2ccco2)CC1	-73.4%
Cc1ccccc1C(=O)NC(=S)N(C)C1CCCCC1	21.2%
O=C(/C=C/c1ccc(Cl)cc1)N1CCN(c2ccccc2[N+](=O)[O-])CC1	-75.4%
CCn1c(CNC(=O)C2CCCCC2)cc2cc(C)ccc21	28%
Cc1nn(C2CCOC(C)(C)C2)c2c1C(c1ccc(OC(C)C)cc1)SCC(=O)N2 (stereo not shown)	-15.5%
O=C(CN1CCN(c2ccccc2)CC1)Nc1nccs1	5.11%
CN(C)CCCN(C(=O)c1ccco1)c1nc2c(F)cc(F)cc2s1.Cl	-72.2%
COc1ccc(N2CCN(S(=O)(=O)CCNC(=O)c3ccco3)CC2)cc1	-9.43%
NC(=S)N/N=C\c1c(OCc2ccccc2Cl)ccc2ccccc12	-2.61%
COc1ccc(C(=O)NNC(=O)CN2CCC(n3nnc4cc(F)ccc43)CC2)cc1	-18.4%
COCCn1c(C)cc(C(=O)CSc2nnnn2C2CCCC2)c1C	-69%
Nc1[nH]n2c(=O)c3c(nc2c1N=Nc1ccccc1)CCCC3	-54.3%
CC(=O)Nc1ccc(S(=O)(=O)N2CCN(Cc3ccncc3)CC2)cc1	-8.67%
CCn1c(=O)c(C(=O)CN(C)Cc2cccc(OC)c2OC)c(N)n(Cc2ccccc2)c1=O	-50.3%
CCN(CC)c1ccc(NC(=O)CN(C)Cc2cccs2)cc1	6.07%
COC(=O)CSc1nnc(-c2ccoc2C)n1-c1ccc(C)cc1	-37%
COc1ccc(C(=O)c2coc3ccc(O)c(CN4CCCC4)c23)cc1	-73.4%
Cc1ccc(C2=CC(c3ccccc3)n3ncnc3N2)cc1 (stereo not shown)	-15.8%
c1ccc(-c2nn3c(Cn4nnc5ccccc54)nnc3s2)nc1	-14.4%
CC[N+]12CCC(CC1)C(C(O)(c1ccccc1)c1ccccc1)C2.[Br-] (stereo not shown)	-5.24%
CCN(CC)CCNC(=O)c1ccc(NC(=O)c2c(F)cccc2Cl)cc1	-12.4%

SMILES	hERG current change (%, negative = inhibition) at 10uM
CCn1cc(C(=O)NC2CCCCCC2)c(=O)c2cc(S(=O)(=O)N3CCCCC3)ccc21	8.24%
CC1CCN(CCCOc2ccc(OCc3ccccc3)cc2)CC1.O=C(O)C(=O)O	-71.4%
COCCNC(=S)N/N=C(\C)c1cccc([N+](=O)[O-])c1	-70.4%
CC(=O)O.CC1(C)CC(=O)C2=C(C1)NC1=C(C(=O)c3ccccc31)C2c1cc([N+](=O)[O-])ccc1O (stereo not shown)	-37.1%
Cc1cccc(C)c1NC(=O)N1C2CCC1CC(O)(c1cccnc1)C2 (stereo not shown)	20.2%
COC(=O)c1cc2ccsc2n1CC(=O)NCC1CCCO1 (stereo not shown)	10.6%
O=C(CCCN1C(=O)C2CC=CCC2C1=O)Nc1ccccc1F (stereo not shown)	1.61%
Cc1cc(C)nc(/N=C2\NC(=O)CC(C(=O)O)N2CCc2c[nH]c3ccccc23)n1 (stereo not shown)	12.8%
O=C(CN1CCN(c2ccccc2)CC1)c1c[nH]c2ccccc12	-0.617%
CS(=O)(=O)c1ccc(Cl)c(NC(=O)COC(=O)c2cccc(S(=O)(=O)N3CCCCC3)c2)c1	-30.9%
CCCN1CCN(CCCNC(=O)Cn2cc3c(n2)CCCC3)CC1	-7.41%
CCOCCCNCc1ccc(OC)c(OC)c1.O=C(O)C(=O)O	3.24%
CC1(C)C2CC=C(CN3CCC(O)CC3)C1C2 (stereo not shown)	-7.45%
NS(=O)(=O)c1ccc(CCNc2nc3c(-c4cccc(F)c4)nnn3c3ccccc23)cc1	21.5%
c1ccc(-c2nnc(OCC3CCCO3)c3ccccc23)cc1 (stereo not shown)	-10.8%
N#Cc1cc([N+](=O)[O-])cnc1N(CCO)CCO	-1.1%
O=c1oc2ccccc2cc1-c1cn2ccccc2n1	11.9%
Cc1cc(C)nc(NS(=O)(=O)c2cccs2)c1	3.36%
Cc1ccc(-c2nnc(N3CCC(C)CC3)c3ccccc23)cc1	3.1%
Cc1ccc(CNCC(O)(c2ccccc2)c2ccccc2)cc1	-33%
CCc1ccc(OCC(=O)OCC(=O)c2c(N)n(C)c(=O)n(C)c2=O)cc1	10.2%
Cc1nc2ccc(S(=O)(=O)NC(C(=O)N3CCCC3)C(C)C)cc2s1 (stereo not shown)	7.12%
